Measurements reported in PubChem BioAssay (EPA / NIEHS).
Calls of active or inactive are those of the source. The calls were made as follows: active = hit-call score of the fitted dose curve at least 0.9, where 1 is the maximum; inactive = score below 0.9.

Test: CCTE_Shafer_MEA_acute_per_network_burst_spike_number_std: CCTE's Neural Acute Assay for Standard Deviation of Number of Spikes in a Network Burst, Shafer Lab (AID 2284020);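 also: fitted for decrease in spike-number SD versus DMSO so actives lower it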
In short: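 Spontaneous network activity of primary rat cortical neurons is recorded extracellularly before and after a 40-min compound exposure (0.03-40 uM) at 37 C. The endpoint is the well's percent change in burst spike-number SD.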

Compound	AC50	outcome
CCC(C)(C)c1ccc(O)c(C(C)(C)CC)c1	6.52 µM (active)	
O=C(Nc1ccc2[nH]ccc2c1)c1cc2cc(F)ccc2n1Cc1cccc(F)c1		inactive
CC(=O)OC(c1ccccc1)C(Cl)(Cl)Cl (configuration not stated)		inactive
C[C@]12CCC(=O)C[C@@H]1CC[C@@H]1[C@@H]2CC[C@]2(C)[C@@H](O)CC[C@@H]12		inactive
O=C(O)C(Cl)(Cl)Cl		inactive
ClC1(Cl)C2(Cl)C3(Cl)C4(Cl)C(Cl)(Cl)C5(Cl)C3(Cl)C1(Cl)C5(Cl)C24Cl (configuration not stated)		inactive
O=C1C2(Cl)C3(Cl)C4(Cl)C(Cl)(Cl)C5(Cl)C3(Cl)C1(Cl)C5(Cl)C24Cl (configuration not stated)	9.39 µM (active)	
O=C(O)C(F)(F)C(F)(F)C(F)(F)C(F)(F)C(F)(F)C(F)(F)C(F)(F)C(F)(F)C(F)(F)C(F)(F)F		inactive
CCOP(=S)(OCC)SCSP(=S)(OCC)OCC	20 µM (active)	
COC(=O)Cc1ccccc1		inactive
CC(C)(C)c1cc(O)ccc1O	20 µM (active)	
C=C(C)C(=O)[O][Sn]([CH2]CCC)([CH2]CCC)[CH2]CCC	0.0933 µM (active)	
CC(C)(c1ccccc1)c1ccc(O)c(C(C)(C)c2ccccc2)c1		inactive
CC(C)(C)CC(C)(C)c1ccc(O)cc1		inactive
CC(C)(OO)c1ccccc1		inactive
CCCCCCCCc1ccc(O)cc1		inactive
CCN1CCC2(CC1)COc1cc3c(cc12)N(C(=O)c1ccc(-c2ccc(-c4nnc(C)o4)cc2C)cc1)CC3	30.1 µM (active)	
CCC(=O)C(CC(C)N(C)C)(c1ccccc1)c1ccccc1 (configuration not stated)		inactive
CC(=O)[O][Hg][c]1ccccc1	0.844 µM (active)	

Test: CCTE_Shafer_MEA_acute_per_network_burst_electrodes_number_mean: CCTE's Neural Acute Assay for Mean Number of Electrodes in a Network Burst, Shafer Lab (AID 2284021);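 also: curves fitted for decreases only so hits reduce electrodes per burst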
In short: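 Readout: % change in mean electrodes active per network burst, post- vs pre-treatment, each well. Spikes detected at 8x rms noise after 300-5000 Hz band-pass; rat cortical cultures, DIV 13/15, compounds 0.03-40 uM, DMSO baseline.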

Compound	AC50	outcome
CCC(C)(C)c1ccc(O)c(C(C)(C)CC)c1	20 µM (active)	
O=C(Nc1ccc2[nH]ccc2c1)c1cc2cc(F)ccc2n1Cc1cccc(F)c1		inactive
CC(=O)OC(c1ccccc1)C(Cl)(Cl)Cl (configuration not stated)		inactive
C[C@]12CCC(=O)C[C@@H]1CC[C@@H]1[C@@H]2CC[C@]2(C)[C@@H](O)CC[C@@H]12		inactive
O=C(O)C(Cl)(Cl)Cl		inactive
ClC1(Cl)C2(Cl)C3(Cl)C4(Cl)C(Cl)(Cl)C5(Cl)C3(Cl)C1(Cl)C5(Cl)C24Cl (configuration not stated)		inactive
O=C1C2(Cl)C3(Cl)C4(Cl)C(Cl)(Cl)C5(Cl)C3(Cl)C1(Cl)C5(Cl)C24Cl (configuration not stated)		inactive
O=C(O)C(F)(F)C(F)(F)C(F)(F)C(F)(F)C(F)(F)C(F)(F)C(F)(F)C(F)(F)C(F)(F)C(F)(F)F		inactive
CCOP(=S)(OCC)SCSP(=S)(OCC)OCC	11.8 µM (active)	
COC(=O)Cc1ccccc1		inactive
CC(C)(C)c1cc(O)ccc1O		inactive
C=C(C)C(=O)[O][Sn]([CH2]CCC)([CH2]CCC)[CH2]CCC	2.81 µM (active)	
CC(C)(c1ccccc1)c1ccc(O)c(C(C)(C)c2ccccc2)c1		inactive
CC(C)(C)CC(C)(C)c1ccc(O)cc1		inactive
CC(C)(OO)c1ccccc1		inactive
CCCCCCCCc1ccc(O)cc1		inactive
CCN1CCC2(CC1)COc1cc3c(cc12)N(C(=O)c1ccc(-c2ccc(-c4nnc(C)o4)cc2C)cc1)CC3		inactive
CCC(=O)C(CC(C)N(C)C)(c1ccccc1)c1ccccc1 (configuration not stated)		inactive
CC(=O)[O][Hg][c]1ccccc1	0.561 µM (active)	

Test: CCTE_Shafer_MEA_acute_network_burst_percentage: CCTE's Neural Acute Assay for Percentage of Network Bursts, Shafer Lab (AID 2284022);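 also: curves fitted for loss so actives lower network burst percentage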
In short: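 Rat cortical cultures, DIV 13/15; 20 min equilibration, 40 min baseline, compound 0.03-40 uM, 40 min recording, 37 C. Spikes: 300-5000 Hz band-pass, threshold 8x rms noise. Readout: % change in network-burst spike fraction; loss direction vs DMSO.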

Compound	AC50	outcome
CCC(C)(C)c1ccc(O)c(C(C)(C)CC)c1	36.6 µM (active)	
O=C(Nc1ccc2[nH]ccc2c1)c1cc2cc(F)ccc2n1Cc1cccc(F)c1		inactive
CC(=O)OC(c1ccccc1)C(Cl)(Cl)Cl (configuration not stated)		inactive
C[C@]12CCC(=O)C[C@@H]1CC[C@@H]1[C@@H]2CC[C@]2(C)[C@@H](O)CC[C@@H]12		inactive
O=C(O)C(Cl)(Cl)Cl		inactive
ClC1(Cl)C2(Cl)C3(Cl)C4(Cl)C(Cl)(Cl)C5(Cl)C3(Cl)C1(Cl)C5(Cl)C24Cl (configuration not stated)		inactive
O=C1C2(Cl)C3(Cl)C4(Cl)C(Cl)(Cl)C5(Cl)C3(Cl)C1(Cl)C5(Cl)C24Cl (configuration not stated)		inactive
O=C(O)C(F)(F)C(F)(F)C(F)(F)C(F)(F)C(F)(F)C(F)(F)C(F)(F)C(F)(F)C(F)(F)C(F)(F)F		inactive
CCOP(=S)(OCC)SCSP(=S)(OCC)OCC	27 µM (active)	
COC(=O)Cc1ccccc1		inactive
CC(C)(C)c1cc(O)ccc1O		inactive
C=C(C)C(=O)[O][Sn]([CH2]CCC)([CH2]CCC)[CH2]CCC	0.205 µM (active)	
CC(C)(c1ccccc1)c1ccc(O)c(C(C)(C)c2ccccc2)c1	28.6 µM (active)	
CC(C)(C)CC(C)(C)c1ccc(O)cc1		inactive
CC(C)(OO)c1ccccc1		inactive
CCCCCCCCc1ccc(O)cc1	3.39 µM (active)	
CCN1CCC2(CC1)COc1cc3c(cc12)N(C(=O)c1ccc(-c2ccc(-c4nnc(C)o4)cc2C)cc1)CC3	24.9 µM (active)	
CCC(=O)C(CC(C)N(C)C)(c1ccccc1)c1ccccc1 (configuration not stated)		inactive
CC(=O)[O][Hg][c]1ccccc1	1.3 µM (active)	
